These results are taken from PubChem BioAssay AID1347434 (National Center for Advancing Translational Sciences (NCATS), 2020).

Among all 1,200 compounds or so, about 30 (2%) were called active. Entries that show only a call come without a potency. About 23% were inconclusive and are not listed. Calls come from the whole dose curve; as a rule, active = well fitted inhibition curve with a large enough effect; inconclusive = small, poorly fitted or top-dose-only effect; inactive = flat fitted curve, though single readings scatter. The sample as a whole holds a higher share of actives than the screen did.
Potency is the fitted concentration of half-maximal effect.

In the assay the target is Single-stranded DNA cytosine deaminase (Homo sapiens) (UniProt Q9GZX7). Briefly: Confirmatory qHTS assay for inhibitors of Activation Induced Cytidine Deaminase (AID): AID signals. The settings on record: recombinant AID, FRET deamination/UDG coupled fluorescence, 4 h; series mostly up to 115 µM. From the text: Assay Provider (PI) Patricia Gearhart Ph.D. National Institute on Aging National Institute of Health (NIH), Bethesda, MD Assay Provider (PI) Rahul Kohli Ph.D. Perelman School of Medicine University of Pennsylvania, Philadelphia, PA Activation-Induced Deaminase (AID) is a cytosine deaminase which converts cytosine into uracil within stretches of ssDNA. The presence of uracil in DNA initiates a cascade of mutagenic DNA repair to introduce point mutations and DNA double strand breaks. Specific targeting of AID to the immunoglobulin heavy chain loci (Igh) promotes mutagenesis in the antibody variable region for somatic hypermutation (SHM) or switch regions leading to class switch recombination (CSR). However, AID also plays a role in accumulating unnecessary mutations across the genome. Mis-targeting of AID results in the initiation of tumor development and leads to greater drug resistance among cancer cells when continually expressed. To identify an AID inhibitor, a small molecule library will be screened in collaboration with NCATS core facility at NIH. To confirm biological function, inhibitors will be examined in an in vitro murine B-cell activation assay and subsequent secondary validation screens. Top molecules will be further screened to identify inhibitory efficacy against a wild type primary splenocytes assay. Using these approaches, we hope to identify a small molecule with great efficacy and low toxicity for use as a molecular probe to further characterize AID's intricacies, or even as a therapeutic. A FRET based analysis of cytosine deamination, was developed to identify potential inhibitors of AID catalytic activity. This screen has two signal output, Read 1 evaluates the AID inhibition response. The second readout (Read 2) evaluates UDG response and is uses as a counterscreen to exclude false positive inhibitors. Inhibition in AID and inactivity in the UDG signal is the desired outcome for this assay.
Single-stranded DNA cytosine deaminase (Homo sapiens), sequence (Q9GZX7 whole entry, looked up): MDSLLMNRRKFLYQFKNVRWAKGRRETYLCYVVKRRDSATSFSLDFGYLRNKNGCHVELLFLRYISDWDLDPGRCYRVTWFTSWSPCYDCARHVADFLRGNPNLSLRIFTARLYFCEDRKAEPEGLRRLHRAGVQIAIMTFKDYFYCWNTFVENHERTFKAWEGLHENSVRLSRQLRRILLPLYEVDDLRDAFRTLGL
PROTOCOL TABLE SEQUENCE No. (e.g., 1, 2, 3, etc.); […] (e.g., Cells, Incubation, Reagent, etc.); VALUE; DESCRIPTION 1a; Reagent; 3 uL; [4/3x] 1 uM AID/2.67 U/mL UDG 1b; Reagent; 3 uL; 2 U/mL UDG 1c; Reagent; 3 uL; 1 uM AID 2a; Compound; 46 nL; Follow-up plates (0.64 uM - 10 mM) 2b; Control; 46 nL; ATA (16.4 nM - 10 mM) 3; Time; 10 min; incubation at room temperature 4; Reagents; 1 uL; [4x] 250 nM DJC20 / 250 nM DJC23 [Substrate] 5; Time; 4 hr; incubation at room temperature 6; Reagent; 4 uL; [2x] 250 mM NaOH 7; Time; 15 sec; centrifuge at 1000 rpm 8; Time; 30 min; incubation at room temperature 9a; Detection; fluorescence (Read 1: AID); EnVision (PerkinElmer) plate reader, 540 excitation and 590 emission filters 9b; Detection; fluorescence (Read 2: UDG); EnVision (PerkinElmer) plate reader, 560 excitation and 665 emission filters NOTES (numbers refer to sequence above) 1a; Reagents were dispensed in a medium-binding black solid-bottom Greiner plates (789176F) using a BioRptr liquid dispenser. Dispense 3 uL of [4/3x] 1 uM AID (provided by Kohli lab) and [4/3x] 2 U/mL UDG (NEB M0280L) into columns 1, 2, 5 to 48. 1b; Dispense 3 uL of [4/3x] 2 U/mL UDG into column 3. 1c; Dispense 3 uL of [4/3x] 1 uM AID into column 4. 2a; Compound ([…] [uM]: 0.64; 3.2; 16; 80; 400; 2,000; 10,000; 20,000) double pin-transferred (Dip Factor = 2) using the Kalypsys (Wako USA) pintool equipped with a 1536 pinhead for a final concentration range of 7.32 nM - 114 uM. 2b; 10 mM Aurintricarboxylic Acid (Sigma A1895) (ATA, 8-point, n = 2, 1:2.5 dilution in column 2) double pin-transferred (Dip Factor = 2) using the Kalypsys (Wako USA) pintool equipped with a 1536 pinhead for a [final] range of 186 nM - 114 uM. 3; Room temperature incubation. 4; Dispense 1 uL of substrate mixture from the Kohli lab [4x] […] DJC20 and [4x] 250 nM DJC23 into columns 1 to 48 . 5; Room temperature incubation. 6; Dispense 4 uL of […] [2x] 250 mM NaOH into columns 1 to 48. 7; Centrifugation step to remove bubbles. […]
For `COc1ccccc1C(=O)Oc1c(Sc2ccccc2)c(C)nn1-c1ccccc1`, the Potency result was “inactive”.
The same measure for `CCOc1ccc(-c2noc(CSc3nnc(Cc4ccccc4)n3-c3ccc(F)cc3)n2)cc1`: “inactive”.
Regarding `CCN(CC)C(=O)CSc1nc(-c2ccccc2F)nc2c1Cc1c(CO)cnc(C)c1O2`, the Potency entry was “inactive”.
The same measure for `COc1ccc(C(C)=O)cc1CSc1nc(NCCc2ccccc2)c2ccccc2n1`: “inactive”; for `O=C(CSc1nc(-c2ccc(F)cc2)nc2c1Cc1ccccc1O2)Nc1cccc(C(=O)O)c1`: 31.6 µM (active); for `O=C(c1ccc(F)cc1)c1cn(Cc2ccccc2)c2cc3c(cc2c1=O)OCO3`: “inactive”.
With `Cc1ccc(Cl)cc1N1CCN(CCCNC(=O)c2ccc3nc(N4CCCCC4)sc3c2)CC1` the entry was “inactive”; with `COc1ccc(CC(=O)Nc2sc3c(c2C(=O)Nc2cccc(Cl)c2)CCCCC3)cc1`, “inactive”; with `CCn1cc2nc(SCC(=O)Nc3ccccc3C(F)(F)F)n(Cc3ccc(C)cc3)c(=O)c2n1`, “inactive”.
For the compound `Cc1cccc(C(=O)Nc2sc3c(c2C(=O)O)CCCC3)c1`, the Potency entry is “inactive”.
With `Cc1ccc2nc(Cl)c3cc(C(=O)N4CCCC(C)C4)sc3c2c1` (stereo not given) the entry was “inactive”.
With `Cn1c(SCc2ccc(F)cc2)nc2ccc(C(=O)NCc3ccc(F)cc3)cc21`, the Potency result is “inactive”.
With `COC(=O)c1ccc(OCC2c3cc(OC)c(OC)cc3CCN2C(=O)c2cccc(C)c2)cc1` (stereo not given) the entry was “inactive”; with `Nc1c(S(=O)(=O)O)cc(Nc2ccc(Nc3nc(Cl)nc(Nc4ccc(S(=O)(=O)O)cc4)n3)c(S(=O)(=O)O)c2)c2c1C(=O)c1ccccc1C2=O`, 20 µM (active); with `O=C(Cc1ccccc1F)N1CCC(c2nc3c(nnn3Cc3cccc(Cl)c3)c(=O)[nH]2)CC1`, “inactive”.
Consider `Cc1cccc(N2CCN(C(=O)C3CCN(c4ncnc5c4nc4n5CCCCC4)CC3)CC2)c1C`, for which the Potency entry is “inactive”.
In the case of `FC(F)(F)c1cccc(N2CCN(Cc3nnc(-c4ccc5c(c4)OCO5)o3)CC2)c1`, the Potency entry is “inactive”.
On to `C=CCc1ccccc1OCCSc1nc(-c2ccc(C(C)(C)C)cc2)nc2cc(=O)[nH]n12`, for which the Potency result was “inactive”.
With `CCOC(=O)C1CCN(c2nc3c(S(=O)(=O)c4ccccc4)nnn3c3ccsc23)CC1` the entry was “inactive”; with `CCc1ccc(OCC(=O)N(Cc2ccc(Cl)cc2)C2CCS(=O)(=O)C2)cc1` (stereo not given), “inactive”; with `COc1ccc(NCc2nc3ccccc3n2CCOc2ccccc2C)cc1`, “inactive”.
The same measure for `CC1=Nc2cc(C(=O)N3CCC(C)CC3)ccc2Sc2ccc(Cl)cc21`: “inactive”; for `CCN(CC)c1cc(C)c2cc(NC(=O)c3cccc(OC)c3)ccc2n1`: “inactive”; for `COc1ccc(S(=O)(=O)N(CC(=O)NC(C)c2ccccc2)c2ccc(C)cc2)cc1OC` (stereo not given): “inactive”.
Regarding `Cc1nc2nc(SCC(=O)N(C)Cc3ccccc3)nn2c(C)c1Cc1ccccc1Cl`, the Potency entry is “inactive”.
With `Cc1c(C)n(C)c2ccc(C(=O)N3CCN(c4ccccc4)CC3)cc12` the entry was “inactive”.
In the case of `Cc1ccc(C(=O)c2cn(Cc3cc(C)ccc3C)c3nc(C)ccc3c2=O)cc1`, the Potency entry is “inactive”.
Regarding `CCCN(CCC)CCCNC(=O)c1cc2c(-c3ccc(Cl)cc3)nn(C)c2s1`, the Potency entry is “inactive”.
For `Cc1cccc(N2CCN(C(=O)c3sc4nc5n(c(=O)c4c3C)CCC5)CC2C)c1` (stereo not given), the Potency result is “inactive”.
Turning to `Cc1ccccc1OCc1nnc(SCc2cc(=O)c3ccc(C)c(C)c3[nH]2)n1C`, the Potency result is “inactive”.
With `CCC(=O)Oc1c(Sc2ccc(Cl)cc2)c(C)nn1-c1ccccc1` the entry was “inactive”; with `COc1cccc(-c2nc(CS(=O)CC(=O)N3CCN(c4cccc(C(F)(F)F)c4)CC3)c(C)o2)c1` (stereo not given), “inactive”; with `COc1ccc(CN(Cc2ccco2)C(=O)COc2ccc(Cl)cc2C)cc1`, “inactive”.
With `Cc1ccc(C)c(Cn2c(=O)n(CC3CCC(C(=O)N4CCOCC4)CC3)c(=O)c3sccc32)c1` (stereo not given) the entry was “inactive”.
Consider `CCOC(=O)CSc1nnc2n(-c3ccccc3)c(=O)c3c4c(sc3n12)CC(C(C)(C)C)CC4` (stereo not given), for which the Potency entry was “inactive”.
With `CC(=O)[C@]1(O)Cc2c(O)c3c(c(O)c2[C@@H](O[C@H]2C[C@H](N)[C@H](O)[C@H](C)O2)C1)C(=O)c1ccccc1C3=O` the figure was 5.62 µM (active); with `CN1CCN(c2nc3c(S(=O)(=O)c4ccc(Cl)cc4)nnn3c3ccsc23)CC1`, “inactive”.
Take `CCc1nnc(SCc2cccc(F)c2)c2cc3sc(C)cc3n12`: the Potency entry was “inactive”.
Consider `CCOc1ccc(-c2nn(-c3ccccc3)cc2C2NC(=O)NC(C)=C2C(=O)OC(C)C)cc1C` (stereo not given), for which the Potency result is “inactive”.
Turning to `CCC1CCCCN1C(=O)CSc1nc2c([nH]c3ccccc32)c(=O)n1-c1cccc(OC)c1` (stereo not given), the Potency entry is “inactive”.
For the compound `Cc1ccc(NC(=O)CSc2ncc(S(=O)(=O)c3ccc(C(C)C)cc3)c(=O)[nH]2)cc1C`, the Potency is 31.6 µM (active).
The same measure for `CCCCOc1ccc(C(=O)NCC(c2ccc(Cl)cc2)N2CCOCC2)cc1` (stereo not given): “inactive”; for `Cc1cccc(N2CCN(C(=O)C(C)n3nc(C)n4c(cc5occc54)c3=O)CC2)c1C` (stereo not given): “inactive”; for `COc1ccc(C(=O)c2sc3nc4c(c(C(F)(F)F)c3c2N)CN(C(C)=O)CC4)cc1OC`: “inactive”.
The same measure for `Cc1ccc(C)c(N2CCN(CCCNc3ncnc4onc(-c5ccc(Cl)cc5)c34)CC2)c1`: “inactive”.
